PubChem BioAssay (NCATS)
Records with an inconclusive call do not appear. Values without a mark were called inactive. Activity calls are given as the source filed them. Calls follow the shape of the dose curve; as a rule, active = well fitted inhibition curve with a large enough effect; inconclusive = small, poorly fitted or top-dose-only effect; inactive = flat fitted curve, though single readings scatter.

test system: HB3; assay: qHTS profiling for inhibitors of Plasmodium falciparum proliferation (AID 504749); also: nearly all actives have a fitted effect of over 60% in size;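 as to activity, negative = inhibition: 0% = DMSO vehicle and full inhibition = artemisinin control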; conditions: P. falciparum in erythrocytes, SYBR Green DNA, 72 h; series mostly up to 28.7 µM; activity, negative = inhibition: at the top concentration
Procedure, shortened: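 SYBR Green fluorescence of parasite DNA, read after lysis and overnight dark incubation, measured growth over 72 h in erythrocyte culture at 0.3% parasitemia and 2.5% hematocrit. Data normalised to DMSO and 0.29 uM artemisinin, with plate-drift correction.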
Potency is read from the fitted curve at half-maximal effect.

| Structure (SMILES) | activity, negative = inhibition | Potency |
| --- | --- | --- |
| C[C@H](N)Cc1ccccc1 | -3.51% |  |
| C[C@]12C=CC(=O)C=C1CC[C@@H]1C2CC[C@]2(C)OC(=O)CCC12 (some centres not stated) | 8.34% |  |
| OCC(O)[C@H]1O[C@@H]2O[C@H](C(Cl)(Cl)Cl)O[C@@H]2[C@H]1O (some centres not stated) | 9.93% |  |
| CC1(C)[C@@H](C=C(Cl)Cl)[C@@H]1C(=O)OCc1c(F)c(F)cc(F)c1F | -7.13% |  |
| CC1(C)S[C@@H]2[C@H](N)C(=O)N2C1C(=O)O (some centres not stated) | 14.7% [at 12.8 µM] |  |
| C=C1Nc2ccccc2C(=O)N1c1ccccc1C | -3.62% |  |
| CC1OC(O[C@H]2C[C@@H](O)[C@]3(CO)[C@@H]4C(CC[C@]3(O)C2)[C@@]2(O)CC[C@H](C3=CC(=O)OC3)[C@@]2(C)C[C@H]4O)C(O)C(O)C1O (some centres not stated) | -27.7% |  |
| O=[N+]([O-])OC1CO[C@H]2C(O[N+](=O)[O-])COC12 (some centres not stated) | -0.639% |  |
| CCOC(=O)/C=C(C)/C=C/CC(C)CCCC(C)C (configuration not stated) | -3.06% |  |
| [S]=[Sb][S][Sb]=[S] | 6.12% |  |
| CN1C2CCC1C(C(=O)O)C(OC(=O)c1ccccc1)C2 (configuration not stated) | 1.09% |  |
| C[C@@H]1CC[C@H]2[C@@H](C)C(=O)O[C@@H]3OC4(C)CC[C@@H]1C32OO4 (some centres not stated) |  | 0.0089 µM (active) |
| Cc1ccc2c(c1)[C@@H]1CN(C)CC[C@H]1N2 | 12% |  |
| Nc1nc(O)c(-c2ccccc2)o1 | -8.1% |  |
| C=CC[N+]1(C)CCC23c4c5ccc(O)c4O[C@H]2C(=O)CC[C@@]3(O)C1C5 (some centres not stated) | 7.67% |  |
| OC[C@@H](O)[C@H]1O[C@@H]2OC(C(Cl)(Cl)Cl)O[C@H]2[C@H]1O (some centres not stated) | -2.16% |  |
| CCCCCCC(=O)O[C@H]1CC[C@H]2[C@@H]3CCC4CC(=O)C=C(C)[C@]4(C)[C@H]3CC[C@]12C (some centres not stated) |  | 11.2 µM (active) |
